Shown are actives, neighbours in structure and some others; about 3.4% of the full set was active somewhere.
PAFAH1B2 inh = inhibitors of human PAFAH1B2. P68402. recombinant PAFAH1B2, FP-rhodamine activity probe, fluorescence polarization. inhibition, % at 3.39 µM. 340,000 compounds, 1.2% hits. AID 492953;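 active = inhibition above the mean of all tested compounds plus 3 SD, cut at about 24% in these data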
Target sequence (P68402 whole entry, looked up): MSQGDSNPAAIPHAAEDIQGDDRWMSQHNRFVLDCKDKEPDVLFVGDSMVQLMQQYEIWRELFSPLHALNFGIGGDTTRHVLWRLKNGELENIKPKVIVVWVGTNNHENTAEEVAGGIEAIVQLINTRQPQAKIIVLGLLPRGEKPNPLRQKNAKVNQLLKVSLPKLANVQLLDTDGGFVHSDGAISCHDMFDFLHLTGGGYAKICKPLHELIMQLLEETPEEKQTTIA
pPAFAH FP inh = pPAFAH (human) enzyme inhibition; 330,000 compounds, 1.5% hits; Q13093; inhibition, % at 3.39 µM; recombinant pPAFAH, FP-rhodamine probe fluorescence polarization;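 active = inhibition above the mean inhibition across the screen plus 3 SD, cut at about 25% in these data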;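 also: inhibitors block binding of the rhodamine activity-based probe so polarization drops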
PAFAH1B3 inh = PAFAH1B3 (human) inhibition; recombinant PAFAH1B3, FP-rhodamine probe, fluorescence polarization; inhibition, % at 3.39 µM; 340,000 compounds, 0.28% hits;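 active = inhibition above the screen-wide average of all tested compounds plus 3 SD, cut at about 25% in these data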
Target sequence (Q15102 whole entry, looked up): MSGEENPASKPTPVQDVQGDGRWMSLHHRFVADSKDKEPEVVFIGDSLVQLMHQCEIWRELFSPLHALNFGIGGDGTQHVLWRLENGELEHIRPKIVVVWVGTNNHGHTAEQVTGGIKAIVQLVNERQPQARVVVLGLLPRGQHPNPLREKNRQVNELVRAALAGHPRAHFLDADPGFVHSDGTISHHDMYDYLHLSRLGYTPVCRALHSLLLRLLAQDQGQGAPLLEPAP
PP1 inh = blocks human PP1-alpha phosphatase, a PP5 counter-screen; P62136; purified PP1alpha, OMFP fluorescence; inhibition, % at 6.7 µM; 320,000 compounds, 0.9% hits;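 active = inhibition above the mean inhibition of all tested compounds plus 3 SD, computed separately for each screening campaign, cut at about 15% in these data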
PP5 inh = PP5 (human) phosphatase inhibition; purified PP5c, OMFP substrate fluorescence; inhibition, % at 6.7 µM; 320,000 compounds, 0.18% hits; AID 1987;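 active = inhibition above the campaign's mean inhibition across all tested compounds plus 3 SD, cut at about 9.5% in these data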
PAFAH2 FP inh = PAFAH2 (human) inhibition; Q99487; recombinant PAFAH2, FP-rhodamine activity probe, fluorescence polarization; inhibition, % at 3.39 µM; 340,000 compounds, 0.99% hits; AID 492956;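 active = inhibition above the mean over all tested compounds plus 3 SD, cut at about 30% in these data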;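 also: inhibitors block probe labeling of enzyme so polarization drops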
PAFAH2 FP conf = PAFAH2 (human) inhibition, confirmed; inhibition, % at 3.39 µM; recombinant PAFAH2, FP-rhodamine activity probe, fluorescence polarization; shares compounds with PAFAH2 FP inh; 2,300 compounds, 65% hits; AID 493030;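 active = mean inhibition over three repeats above a set limit taken from the earlier primary screen, cut at about 30% in these data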;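 also: inhibitor blocks binding of rhodamine activity probe so polarization falls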
Numbers stand for hits; 0 = inactive; - = no result given.

SMILES	PAFAH1B2 inh	pPAFAH FP inh	PAFAH1B3 inh	PP1 inh	PP5 inh	PAFAH2 FP inh	PAFAH2 FP conf
Oc1ccc(Cl)cc1N=Cc1sc2ccccc2c1Cl	0	0	0	0	0	0	-
O=C(COC(=O)/C=C/c1ccccc1)NCc1cccs1	0	0	0	0	0	60.6	47.5
COc1ccc(OC)c(CCNC(=O)CN2C(=O)CCSc3ccccc32)c1	0	0	0	0	0	36	0
O=C(COC(=O)CCC(=O)c1ccc(F)cc1)Nc1nnc(-c2ccccc2)o1	0	0	0	0	0	0	-
Cc1ccc(OCCN(C)C(=O)C2CCC(=O)N(CCCN3CCOCC3)C2)cc1 (stereo unspecified)	0	0	0	0	0	0	-
CCOC(=O)Cc1csc(NC(=O)c2cc(=O)c3ccccc3o2)n1	0	0	0	0	0	0	-
Cc1ccc(-n2ncc3c2CCCC3NC(=O)CCCN2CCCC2=O)cc1C (stereo unspecified)	0	0	0	0	0	0	-
CCOc1cc(CNn2cnnc2)cc(Cl)c1OCC(=O)NC(C)(C)C	0	0	0	0	0	0	-
CCCCn1c(N)c(N(CCOC)C(=O)c2ccc(S(=O)(=O)N3CCC(C)CC3)cc2)c(=O)[nH]c1=O	0	0	0	0	0	0	-
COc1ccc(/C=C/c2nc3ccccc3c(=O)o2)cc1	0	0	0	0	0	62	57
Cc1ccc(C(=O)NCC(=O)NCCCc2ccccc2)cc1	0	0	0	0	0	0	-
CCCN(CCC)c1nc(-c2ccccn2)nc2ccccc12	0	-	0	-	-	0	-
Cc1cc(C(=O)N/N=C/c2cccc([N+](=O)[O-])c2O)n[nH]1	0	0	0	0	0	0	-
CCC(=O)Nc1ccc(C(=O)OCC(=O)c2cccs2)cc1	0	0	0	0	0	33.8	32.1
O=[N+]([O-])c1ccc(CN2CCCCCC2)s1	0	0	0	0	0	32.0	0
COC(=O)[C@H](Cc1c[nH]c2ccccc12)NC(=O)NCc1ccc(OC)c(OC)c1	0	0	0	0	0	0	-
C=CCOc1ccc(/C=C/C(=O)OCC(=O)NCc2ccco2)cc1	0	0	0	0	0	46.1	36.3
COc1ccccc1C/C(N)=N/OC(=O)c1ccc2c(c1)OCO2	0	0	0	0	0	77	79
CCCC(=O)Nc1nnc(SCC(=O)NC2CC2)s1	0	0	0	0	0	0	-
O=C(NC1CCSC1)c1cccc(Cl)c1 (stereo unspecified)	0	0	0	0	0	0	-
Cc1ccc(O)c(NC(=O)Cc2ccc3ccccc3c2)c1	0	0	0	0	0	74.2	67.6
Cc1ccc(C(=O)CN(C(=O)c2ccc(Cl)c(Cl)c2)N2C(=O)C3CCCCC3C2=O)cc1 (stereo unspecified)	0	0	0	0	0	35	35
CCCn1c(N2CCC(Cc3ccccc3)CC2)nc2c1c(=O)[nH]c(=O)n2C	0	0	0	0	0	0	-
CCOC(=O)c1c(NC(=O)COC(=O)c2ccccn2)sc(C)c1C	0	0	0	0	0	0	-
c1ccc(Cn2c(SCc3cn4cccnc4n3)nnc2-c2ccco2)cc1	0	0	0	0	0	0	-
SMILES	PAFAH1B2 inh	pPAFAH FP inh	PAFAH1B3 inh	PP1 inh	PP5 inh	PAFAH2 FP inh	PAFAH2 FP conf
O=C(COC(=O)c1ccco1)NCC1CCCCC1	0	-	0	-	-	80.3	60.2
COc1ccccc1CNC(=O)COC(=O)c1ccc(N2CCCC2=O)cc1	0	0	0	0	0	60.2	46.4
COc1cc(/C=C(\C#N)C(=O)NC2CCCCC2)ccc1OCc1ccc(C(=O)O)cc1	0	0	0	0	0	0	-
CCOC(=O)N1CCN(CCC(=O)Nc2cccc(C)c2)CC1	0	0	0	0	0	0	-
COc1ccc(-c2cc(C(=O)Nc3cc(C)on3)no2)cc1OC	0	0	0	0	0	61.8	0
O=C(O)CCCN1C(=O)/C(=C\C(Cl)=C\c2ccccc2)SC1=S	0	-	0	-	-	60.9	0
O=c1oc(-c2cc3ccccc3o2)nc2sc3c(c12)CCCC3	0	0	0	0	0	69	68
Cc1nc(NC(=O)COC(=O)c2cccs2)c(Cl)cc1Cl	0	-	0	-	-	42.8	0
COc1ccc(C(=O)N/N=C/c2cc3ccccc3[nH]c2=S)cc1	0	0	0	0	0	43.3	0
CC(C)c1ccc(NC(=O)COC(=O)C2CCCCC2)cc1	0	0	0	0	0	45.5	0
CCOC(=O)C1=C(C)N=c2s/c(=C\c3ccc(O)c([N+](=O)[O-])c3)c(=O)n2C1c1ccccc1OC (stereo unspecified)	0	0	0	0	0	35.5	0
COc1ccc(C(=O)OCC(=O)c2ccc(F)cc2)cc1OC	0	0	0	-	-	60	57
O=C(NCCn1cccn1)C1CCC(=O)N(CCc2ccc(Cl)cc2)C1 (stereo unspecified)	0	0	0	0	0	0	-
CC(NC(=O)COC(=O)c1cccs1)c1ccccc1 (stereo unspecified)	0	0	0	0	0	59.7	47.2
O=C(Nc1ccc(Br)cc1)c1cc(-c2ccncc2)nc2ccccc12	0	0	0	-	-	0	-
Cc1ccc(OC(=O)CCN2C(=O)c3ccccc3C2=O)cc1C	0	0	0	0	0	0	-
Cc1[nH]c2c(C)cccc2c1CC(=O)O	0	0	0	0	0	0	-
C=CCN(C(=O)CNS(=O)(=O)c1ccccc1)C(C(=O)NCCOC)c1cccnc1 (stereo unspecified)	0	0	0	0	0	0	-
Cc1cc(NC(=O)COC(=O)c2ccc(C)c(C)c2)no1	0	0	0	-	-	51.6	33.7
C/C(=N\OC(=O)c1ccc(C)cc1)c1sc(C)nc1C	0	0	0	0	0	55	43
Cn1ccc(C(=O)NC(=S)N2CCSCC2)n1	0	0	0	0	0	0	-
O=C(COC(=O)/C=C/c1ccc(OC(F)F)cc1)Nc1cccc(S(=O)(=O)N2CCCC2)c1	0	0	0	0	0	34.3	36.9
O=C(COC(=O)C1CC2C=CC1C2)NCc1ccco1 (stereo unspecified)	0	0	0	0	0	32.4	0
COc1cc2c(cc1OC)C(O)C(O)(CO)C(C(=O)O)C2c1cc(OC)c(OC)c(OC)c1 (stereo unspecified)	0	-	0	-	-	0	-
O=C(COC(=O)c1cccs1)Nc1cccc(S(=O)(=O)N2CCOCC2)c1	0	0	0	0	0	63.9	63.2
COc1cccc(CSc2nc3ccncc3[nH]2)c1	0	0	0	0	0	0	-
CC(NC(=O)COC(=O)C1CC1C)c1ccccc1 (stereo unspecified)	0	0	0	-	-	33.3	30.4
